This passage reports growth results from PubChem BioAssay (NCI).

Molecules are shown by their SMILES. About 83,000 compounds went through this panel and 20% of them were active in at least one assay; those are over-represented in the sample as a whole.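 Note: values are percent growth. 100 is the growth of untreated cells, values between 100 and 0 indicate rising inhibition; between -100 and 0 indicates cell death.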 A number with no mark means an inactive call. Active and inactive are the calls of the source. Rule for the calls: active = growth percent below 10; inactive = the rest.

In this experiment the test system is HS 578T breast. The experiment can be described thus: NCI-60 one-dose screen, 48 h (100 = growth as untreated, 0 = no growth, -100 = all killed). To be noted: 10 µM unless noted.
As for `CC1=CC[C@@H]2CC[C@]3(C)[C@H](CC[C@@H]4[C@@]5(C)CCCNC(C)(C)[C@@H]5CC[C@]43C)[C@H]2[C@@H]1C`, the growth is 92.9%.

On to `Fc1ccc(C2CC(c3cccc(Nc4ccncc4)c3)=NN2c2ccccc2)cc1` (stereo not drawn), for which the growth is 73.1%.

As for `Cc1ccc(C(=O)Nc2ccccc2C(=O)N/N=C(\c2ccccc2)c2ccccn2)cc1`, the growth is 68.3%.

With `COc1cc(/C=C/C(=O)c2c(C)oc3nc[nH]c(=O)c23)ccc1O`, the growth is 93%.

Regarding `CS(=O)(=O)Nc1cc(-c2ccc3ncnc(Nc4ccc5[nH]ncc5c4)c3c2)cnc1Cl`, the growth was 21.7%.

For `COc1ccc(-c2ncc(-c3ccccc3)[nH]2)cc1OC`, the growth is 102%.

For the compound `O=C1Nc2cc(-c3ccncc3)ccc2/C1=C/c1ccc[nH]1`, the growth is 107%.

As for `Nc1c(C(=O)Nc2ccc(Cl)cc2)cc(-c2nc3ccccc3s2)c(=O)n1NS(=O)(=O)c1ccc(Cl)cc1`, the growth was 98.4%.

As for `CCOc1cc(CNc2ccc(N3CCOCC3)c(C(=O)O)c2)ccc1OC`, the growth was 95.6%.

For `Cc1ccc(C2CC(c3cccc(Nc4ccncc4)c3)=NN2c2cc(Cl)cc(Cl)c2)cc1` (stereo not drawn), the growth is 62.6%.

In the case of `COc1ccc(/C(C)=N/NC(=O)CSc2nc3ccccc3c(=O)n2Cc2ccc(S(N)(=O)=O)cc2)c(OC)c1`, the growth was 102%.

As to `COc1ccc(C(=O)c2cc(C)c(OC)c(C)c2)c(OC)c1N(C(=O)C(Cl)Cl)C(=O)C(Cl)Cl`, the growth is 22.1%.

Turning to `Cc1ccccc1-c1cc(Cc2ccc(F)cc2)c(=O)[nH]n1`, the growth is 99.9%.

`CCCC1C(C(=O)OCC)=C(N)Oc2cc(O)ccc21` (stereo not drawn): the growth was 101%.

As to `COc1c(Cl)cc(Cl)c2ccc(C=C3C(=O)N(C)C(=O)N(C)C3=O)nc12`, the growth is 104%.

On to `O=C1Nc2ccccc2/C1=N/c1nc(-c2ccc(Cl)cc2)cs1`, for which the growth was 71.6%.

Turning to `COC(=O)Nc1nc2ccc(C(=O)c3cccc(I)c3)cc2[nH]1`, the growth is 13.6%.

On to `O=C(Nc1ccc(Nc2ncccn2)cc1)NC1C=c2ccccc2=CC1` (stereo not drawn), for which the growth was 100%.

Turning to `CNC(=O)c1c(NC(=O)c2ccc(C(C)C)cc2)sc2c(CN(C)C)c(O)ccc12`, the growth was 89.6%.

`COc1ccc(Cc2nc3cc(OC)c(OC)cc3c(=O)[nH]2)cc1`: the growth was 77.5%.

Turning to `O=C1c2cccnc2C(=O)c2nc3cc(N4CCN(C5CC5)CC4)ccc3nc21`, the growth was -36.5% (active).

With `CCOC(=O)N1CCN(CCCCl)CC1`, the growth was 108%.

Take `O=C(OCc1nc2nc(Cl)nc(N3CCOCC3)c2[nH]1)n1ccnc1`: the growth is 5.43% (active).

On to `COc1ccc(C(=O)c2cc3c(N)c(C(=O)Nc4cccc(Cl)c4C)sc3nc2C)cc1`, for which the growth is 15%.

With `O=C(OC(OC(=O)c1cc(Cl)cc(Cl)c1)c1cccc2ccccc12)c1ccccc1` (stereo not drawn), the growth is 98.2%.

In the case of `CN(Cc1ccccc1)c1nc(Cl)c(C2CC(c3ccc(Cl)cc3)=Cc3[nH][nH]c(=O)c32)s1` (stereo not drawn), the growth was 96.4%.

Consider `COc1ccc(NC(=O)c2sc3nc(C)c(C(=O)CCc4cccc(OC)c4)cc3c2N)cc1`, for which the growth was 82%.

For the compound `O=S(=O)(NCCCNc1nccc(-c2c(-c3cccc(O)c3)nc3occn23)n1)c1ccc(F)cc1`, the growth was 82.3%.

Turning to `CC(=O)N1c2ccccc2NC2=C(C(=O)N(Cc3ccccc3)C2(C)C)C1c1ccco1` (stereo not drawn), the growth is 10.7%.

Turning to `C#Cc1cccc(NC(=O)Nc2ccc(NC(=O)CCl)cc2)c1`, the growth is -4.85% [8.25 µM] (active).

`COc1cc(COC(=O)CCCCC[P+](c2ccccc2)(c2ccccc2)c2ccccc2)c(OC)c2c1OCO2`: the growth is 70.8%.

Regarding `Cc1c([N+](=O)[O-])cc(C(C)(C)C)cc1[N+](=O)[O-]`, the growth was 99.5%.

Take `Clc1nc(Cl)c2ncn(CC3(Cn4cnc5c(Cl)nc(Cl)nc54)COC3)c2n1`: the growth is -43.8% (active).

Consider `COc1cc2nc(-c3ccc(C(F)(F)F)cc3)cc(OCCCN3CCC(O)CC3)c2cc1OC`, for which the growth was 64.7%.

Take `COc1cc(Nc2cc(O)c3c(=O)cc(-c4ccccc4)oc3c2)cc(OC)c1`: the growth was 12.4%.

`C[C@]12C[C@H]1CC[C@]1(C)[C@@H]2CC[C@@]23C[C@H](CC[C@H]21)[C@@](O)(CO)C3`: the growth was 99.6%.

In the case of `Cc1nc2sc(C(=O)Nc3ccccc3)c(N)c2cc1C(=O)c1ccc(C(F)(F)F)cc1`, the growth was 85.6%.

With `N#CSCC1CC(O)(c2ccccc2)C(c2ccccc2)C(c2ccc(F)cc2)O1` (stereo not drawn), the growth is -11.2% (active).
